{
  "source": "paper PMC11062922",
  "about": "(Nature Chemical Biology, 2023)",
  "system": "AURKA",
  "details": "read-out: apparent Kd, n = 1",
  "note": "Like-named read-outs stand apart in the source and are kept apart here.",
  "data": [
    {"substance": "Lestaurtinib", "values": [
      {"measurement": "potency estimated from few doses", "setting": "compound concentrations:100 nM and 1000 nM (sheet 'Lestaurtinib' of Supplementary Table 1),run:Lestaurtinib_02438_R2,Plate:MR008", "result": 18.1, "unit": "nM"},
      {"measurement": "potency estimated from few doses", "setting": "compound concentrations:100 nM and 1000 nM (sheet 'Lestaurtinib' of Supplementary Table 1),run:Lestaurtinib_02438_R3,Plate:MR008", "result": 16.7, "unit": "nM"},
      {"measurement": "potency estimated from few doses", "setting": "compound concentrations:100 nM and 1000 nM (sheet 'Lestaurtinib' of Supplementary Table 1),run:Lestaurtinib_02443_R1,Plate:MR009", "result": 19, "unit": "nM"},
      {"measurement": "potency estimated from few doses", "setting": "compound concentrations:100 nM and 1000 nM (sheet 'Lestaurtinib' of Supplementary Table 1),run:Lestaurtinib_02443_R3,Plate:MR009", "result": 22, "unit": "nM"},
      {"measurement": "potency estimated from few doses", "setting": "compound concentrations:100 nM and 1000 nM (sheet 'Lestaurtinib' of Supplementary Table 1),run:Lestaurtinib_02473_R1,Plate:MR010", "result": 20, "unit": "nM"},
      {"measurement": "potency estimated from few doses", "setting": "compound concentrations:100 nM and 1000 nM (sheet 'Lestaurtinib' of Supplementary Table 1),run:Lestaurtinib_02473_R3,Plate:MR010", "result": 16.1, "unit": "nM"},
      {"measurement": "potency estimated from few doses", "setting": "compound concentrations:100 nM and 1000 nM (sheet 'Lestaurtinib' of Supplementary Table 1),run:Lestaurtinib_02482_R1,Plate:MR011", "result": 18.9, "unit": "nM"},
      {"measurement": "potency estimated from few doses", "setting": "compound concentrations:100 nM and 1000 nM (sheet 'Lestaurtinib' of Supplementary Table 1),run:Lestaurtinib_02482_R2,Plate:MR011", "result": 19.3, "unit": "nM"},
      {"measurement": "potency estimated from few doses", "setting": "compound concentrations:100 nM and 1000 nM (sheet 'Lestaurtinib' of Supplementary Table 1),run:Lestaurtinib_02487_R1,Plate:MR012", "result": 17.5, "unit": "nM"},
      {"measurement": "potency estimated from few doses", "setting": "compound concentrations:100 nM and 1000 nM (sheet 'Lestaurtinib' of Supplementary Table 1),run:Lestaurtinib_02487_R3,Plate:MR012", "result": 24.8, "unit": "nM"},
      {"measurement": "potency estimated from few doses", "setting": "compound concentrations:100 nM and 1000 nM (sheet 'Lestaurtinib' of Supplementary Table 1),run:Lestaurtinib_02496_R2,Plate:MR013", "result": 17.6, "unit": "nM"},
      {"measurement": "potency estimated from few doses", "setting": "compound concentrations:100 nM and 1000 nM (sheet 'Lestaurtinib' of Supplementary Table 1),run:Lestaurtinib_02566_R2,Plate:MR014", "result": 21.1, "unit": "nM"},
      {"measurement": "potency estimated from few doses", "setting": "compound concentrations:100 nM and 1000 nM (sheet 'Lestaurtinib' of Supplementary Table 1),run:Lestaurtinib_02572_R1,Plate:MR015", "result": 21.1, "unit": "nM"},
      {"measurement": "potency estimated from few doses", "setting": "compound concentrations:100 nM and 1000 nM (sheet 'Lestaurtinib' of Supplementary Table 1),run:Lestaurtinib_02572_R3,Plate:MR015", "result": 17.9, "unit": "nM"},
      {"measurement": "potency estimated from few doses", "setting": "compound concentrations:100 nM and 1000 nM (sheet 'Lestaurtinib' of Supplementary Table 1),run:Lestaurtinib_02577_R1,Plate:MR016", "result": 21.8, "unit": "nM"},
      {"measurement": "potency estimated from few doses", "setting": "compound concentrations:100 nM and 1000 nM (sheet 'Lestaurtinib' of Supplementary Table 1),run:Lestaurtinib_02577_R2,Plate:MR016", "result": 21.1, "unit": "nM"},
      {"measurement": "potency estimated from few doses", "setting": "compound concentrations:100 nM and 1000 nM (sheet 'Lestaurtinib' of Supplementary Table 1),run:Lestaurtinib_02577_R3,Plate:MR016", "result": 20.9, "unit": "nM"},
      {"measurement": "potency estimated from few doses", "setting": "compound concentrations:100 nM and 1000 nM (sheet 'Lestaurtinib' of Supplementary Table 1),run:Lestaurtinib_02584_R1,Plate:MR017", "result": 21.8, "unit": "nM"},
      {"measurement": "potency estimated from few doses", "setting": "compound concentrations:100 nM and 1000 nM (sheet 'Lestaurtinib' of Supplementary Table 1),run:Lestaurtinib_02584_R2,Plate:MR017", "result": 19.7, "unit": "nM"},
      {"measurement": "potency estimated from few doses", "setting": "compound concentrations:100 nM and 1000 nM (sheet 'Lestaurtinib' of Supplementary Table 1),run:Lestaurtinib_02601_R1,Plate:MR018", "result": 21.1, "unit": "nM"},
      {"measurement": "potency estimated from few doses", "setting": "compound concentrations:100 nM and 1000 nM (sheet 'Lestaurtinib' of Supplementary Table 1),run:Lestaurtinib_02601_R2,Plate:MR018", "result": 25.6, "unit": "nM"},
      {"measurement": "potency estimated from few doses", "setting": "compound concentrations:100 nM and 1000 nM (sheet 'Lestaurtinib' of Supplementary Table 1),run:Lestaurtinib_02601_R3,Plate:MR018", "result": 21.7, "unit": "nM"},
      {"measurement": "potency estimated from few doses", "setting": "compound concentrations:100 nM and 1000 nM (sheet 'Lestaurtinib' of Supplementary Table 1),run:Lestaurtinib_02606_R1,Plate:MR019", "result": 19.1, "unit": "nM"},
      {"measurement": "potency estimated from few doses", "setting": "compound concentrations:100 nM and 1000 nM (sheet 'Lestaurtinib' of Supplementary Table 1),run:Lestaurtinib_02606_R2,Plate:MR019", "result": 20.8, "unit": "nM"},
      {"measurement": "potency estimated from few doses", "setting": "compound concentrations:100 nM and 1000 nM (sheet 'Lestaurtinib' of Supplementary Table 1),run:Lestaurtinib_02606_R3,Plate:MR019", "result": 21.9, "unit": "nM"},
      {"measurement": "potency estimated from few doses", "setting": "compound concentrations:100 nM and 1000 nM (sheet 'Lestaurtinib' of Supplementary Table 1),run:Lestaurtinib_02624_R1,Plate:MR020", "result": 17.5, "unit": "nM"},
      {"measurement": "potency estimated from few doses", "setting": "compound concentrations:100 nM and 1000 nM (sheet 'Lestaurtinib' of Supplementary Table 1),run:Lestaurtinib_02624_R3,Plate:MR020", "result": 15.7, "unit": "nM"},
      {"measurement": "potency estimated from few doses", "setting": "compound concentrations:100 nM and 1000 nM (sheet 'Lestaurtinib' of Supplementary Table 1),run:Lestaurtinib_02724_R2,Plate:MR021", "result": 21.3, "unit": "nM"},
      {"measurement": "potency estimated from few doses", "setting": "compound concentrations:100 nM and 1000 nM (sheet 'Lestaurtinib' of Supplementary Table 1),run:Lestaurtinib_02741_R2,Plate:MR023", "result": 19.9, "unit": "nM"},
      {"measurement": "potency estimated from few doses", "setting": "compound concentrations:100 nM and 1000 nM (sheet 'Lestaurtinib' of Supplementary Table 1),run:Lestaurtinib_02741_R3,Plate:MR023", "result": 23.2, "unit": "nM"},
      {"measurement": "potency estimated from few doses", "setting": "compound concentrations:100 nM and 1000 nM (sheet 'Lestaurtinib' of Supplementary Table 1),run:Lestaurtinib_02748_R2,Plate:MR024", "result": 22.5, "unit": "nM"},
      {"measurement": "potency estimated from few doses", "setting": "compound concentrations:100 nM and 1000 nM (sheet 'Lestaurtinib' of Supplementary Table 1),run:Lestaurtinib_02748_R3,Plate:MR024", "result": 22.2, "unit": "nM"},
      {"measurement": "potency estimated from few doses", "setting": "compound concentrations:100 nM and 1000 nM (sheet 'Lestaurtinib' of Supplementary Table 1),run:Lestaurtinib_02752_R1,Plate:MR025", "result": 19, "unit": "nM"},
      {"measurement": "potency estimated from few doses", "setting": "compound concentrations:100 nM and 1000 nM (sheet 'Lestaurtinib' of Supplementary Table 1),run:Lestaurtinib_02752_R2,Plate:MR025", "result": 16, "unit": "nM"},
      {"measurement": "potency estimated from few doses", "setting": "compound concentrations:100 nM and 1000 nM (sheet 'Lestaurtinib' of Supplementary Table 1),run:Lestaurtinib_02752_R3,Plate:MR025", "result": 19.7, "unit": "nM"},
      {"measurement": "potency estimated from few doses", "setting": "compound concentrations:100 nM and 1000 nM (sheet 'Lestaurtinib' of Supplementary Table 1),run:Lestaurtinib_02765_R2,Plate:MR026", "result": 23.1, "unit": "nM"},
      {"measurement": "potency estimated from few doses", "setting": "compound concentrations:100 nM and 1000 nM (sheet 'Lestaurtinib' of Supplementary Table 1),run:Lestaurtinib_02766_R1,Plate:MR027", "result": 17.5, "unit": "nM"},
      {"measurement": "potency estimated from few doses", "setting": "compound concentrations:100 nM and 1000 nM (sheet 'Lestaurtinib' of Supplementary Table 1),run:Lestaurtinib_02766_R2,Plate:MR027", "result": 17, "unit": "nM"},
      {"measurement": "potency estimated from few doses", "setting": "compound concentrations:100 nM and 1000 nM (sheet 'Lestaurtinib' of Supplementary Table 1),run:Lestaurtinib_02766_R3,Plate:MR027", "result": 19.1, "unit": "nM"},
      {"measurement": "potency estimated from few doses", "setting": "compound concentrations:100 nM and 1000 nM (sheet 'Lestaurtinib' of Supplementary Table 1),run:Lestaurtinib_02768_R1,Plate:MR028", "result": 20.8, "unit": "nM"},
      {"measurement": "potency estimated from few doses", "setting": "compound concentrations:100 nM and 1000 nM (sheet 'Lestaurtinib' of Supplementary Table 1),run:Lestaurtinib_02768_R3,Plate:MR028", "result": 19.7, "unit": "nM"},
      {"measurement": "potency estimated from few doses", "setting": "compound concentrations:100 nM and 1000 nM (sheet 'Lestaurtinib' of Supplementary Table 1),run:Lestaurtinib_02795_R3,Plate:MR022", "result": 60.5, "unit": "nM"}
    ]}
  ]
}
